Drawing on ChEMBL document CHEMBL3988442, “University of Dundee, Small-Polar-MMV Screening Library” (2021), this text covers Percent Effect for four compounds.

For some of these results: Entries with a potency or affinity are not part of this list.

Common to all, as to set-up: scale not given: direction of the effect not stated beside the values
Test [1] concerns the target Protein translocase subunit SecA (Escherichia coli (strain K12)) (UniProt P10408). In words: Assay to Identify E. coli SecA ATPase Inhibitors. Type of test: functional. To be noted: 30 µM.
Test [2] deals with T1, Ubiquitin-activating enzyme e1, putative (Leishmania donovani (strain BPK282A1)) (UniProt E9BSI1).
T1 sequence (whole entry): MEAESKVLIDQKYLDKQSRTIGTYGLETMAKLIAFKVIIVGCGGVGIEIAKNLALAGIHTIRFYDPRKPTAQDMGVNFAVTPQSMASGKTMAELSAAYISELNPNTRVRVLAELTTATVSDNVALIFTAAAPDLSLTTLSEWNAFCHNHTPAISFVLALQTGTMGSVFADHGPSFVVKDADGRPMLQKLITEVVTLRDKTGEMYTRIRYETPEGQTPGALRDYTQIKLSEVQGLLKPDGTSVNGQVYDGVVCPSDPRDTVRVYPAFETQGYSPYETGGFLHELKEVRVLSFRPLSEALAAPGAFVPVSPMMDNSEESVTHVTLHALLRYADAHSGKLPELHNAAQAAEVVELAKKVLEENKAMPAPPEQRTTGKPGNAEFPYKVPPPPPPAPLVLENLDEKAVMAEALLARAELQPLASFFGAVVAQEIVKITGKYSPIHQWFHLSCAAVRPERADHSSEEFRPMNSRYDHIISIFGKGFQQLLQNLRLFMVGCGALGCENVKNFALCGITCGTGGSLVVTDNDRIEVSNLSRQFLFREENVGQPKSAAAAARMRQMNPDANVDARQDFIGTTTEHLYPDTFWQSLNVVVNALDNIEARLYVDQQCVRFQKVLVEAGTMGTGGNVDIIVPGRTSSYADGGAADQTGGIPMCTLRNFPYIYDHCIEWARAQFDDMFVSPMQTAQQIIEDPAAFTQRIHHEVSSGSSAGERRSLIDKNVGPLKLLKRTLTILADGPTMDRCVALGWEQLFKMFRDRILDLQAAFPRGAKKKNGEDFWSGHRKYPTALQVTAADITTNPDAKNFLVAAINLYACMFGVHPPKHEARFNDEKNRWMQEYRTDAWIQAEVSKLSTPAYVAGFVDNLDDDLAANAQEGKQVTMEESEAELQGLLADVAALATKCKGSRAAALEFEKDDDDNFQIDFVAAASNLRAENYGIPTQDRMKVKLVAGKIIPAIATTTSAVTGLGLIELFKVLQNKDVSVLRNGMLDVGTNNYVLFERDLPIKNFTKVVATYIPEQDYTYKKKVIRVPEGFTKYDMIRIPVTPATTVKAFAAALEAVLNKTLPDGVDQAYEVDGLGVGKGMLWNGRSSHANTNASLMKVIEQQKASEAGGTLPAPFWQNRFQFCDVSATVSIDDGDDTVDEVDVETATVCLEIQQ
Briefly: Leishmania donovani Ubiquitin Activating Enzyme (LdE1). The class given is functional. To be noted: 30 µM.

Test [3] deals with T2, Aspartate--tRNA(Asp/Asn) ligase (Mycobacterium tuberculosis (strain ATCC 25618 / H37Rv)) (UniProt P9WFW3).
T2 sequence (whole entry): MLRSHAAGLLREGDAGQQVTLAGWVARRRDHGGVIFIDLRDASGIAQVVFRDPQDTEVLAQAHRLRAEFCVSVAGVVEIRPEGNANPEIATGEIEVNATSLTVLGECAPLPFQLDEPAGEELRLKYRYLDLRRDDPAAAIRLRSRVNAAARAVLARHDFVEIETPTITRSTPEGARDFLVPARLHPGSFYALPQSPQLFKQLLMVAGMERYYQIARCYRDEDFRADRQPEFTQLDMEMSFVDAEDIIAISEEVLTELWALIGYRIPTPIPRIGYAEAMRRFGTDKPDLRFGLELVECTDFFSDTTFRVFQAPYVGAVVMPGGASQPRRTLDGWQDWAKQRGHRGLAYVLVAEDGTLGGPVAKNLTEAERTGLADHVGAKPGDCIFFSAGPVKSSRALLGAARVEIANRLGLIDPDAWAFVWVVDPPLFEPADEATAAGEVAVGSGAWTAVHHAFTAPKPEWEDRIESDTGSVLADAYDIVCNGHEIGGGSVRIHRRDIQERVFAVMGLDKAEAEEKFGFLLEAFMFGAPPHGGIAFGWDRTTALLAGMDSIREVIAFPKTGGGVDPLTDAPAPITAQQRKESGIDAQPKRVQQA
Briefly: Assay for Asp RNA synthetase-1 from Mycobacterium tuberculosis. The class given is functional. To be noted: 30 µM.

Test [4] concerns the target AMP-activated protein kinase, AMPK (Homo sapiens) (UniProt P54646+O43741+P54619+Q9UGJ0+Q9Y478+Q13131+Q9UGI9). Briefly: AMP-dependent Kinase enzyme assay. An in vitro enzyme assay that detects ADP turnover that is directly proportional to AMPK activity. This uses naive AMPK that is activated during the assay with MK-8722. Type of test: functional. To be noted: 30 µM.
For test [5], the target named is Sialic acid-binding Ig-like lectin 9 (Homo sapiens) (UniProt Q9Y336). Briefly: Hs-Siglec9 ALPHAscreen SOP 20170721. To be noted: 10 µM. Background: Bead proximity is the source of the signal in Alpha formats.
Sialic acid-binding Ig-like lectin 9 (Homo sapiens), sequence (Q9Y336 whole entry): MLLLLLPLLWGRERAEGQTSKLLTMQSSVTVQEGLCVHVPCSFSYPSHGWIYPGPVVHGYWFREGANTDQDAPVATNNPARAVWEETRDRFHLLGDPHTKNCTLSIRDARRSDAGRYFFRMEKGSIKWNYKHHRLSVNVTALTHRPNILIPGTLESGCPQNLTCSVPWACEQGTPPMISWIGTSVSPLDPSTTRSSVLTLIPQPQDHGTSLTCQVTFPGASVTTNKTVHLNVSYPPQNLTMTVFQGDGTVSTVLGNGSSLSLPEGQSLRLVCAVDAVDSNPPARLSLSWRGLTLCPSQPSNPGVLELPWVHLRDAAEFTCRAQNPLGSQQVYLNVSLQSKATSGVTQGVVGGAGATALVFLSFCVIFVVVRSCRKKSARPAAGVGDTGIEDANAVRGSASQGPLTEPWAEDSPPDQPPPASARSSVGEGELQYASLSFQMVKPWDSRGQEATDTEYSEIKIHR
The subject of the next test is Trypanosoma cruzi. In words: Trypanosoma cruzi phosphomannomutase and mannose-1-phosphate guanylyltransferase assay. Type of test: functional. To be noted: 10 µM.
Test [6] has as its target T3, Arginase-2, mitochondrial (Homo sapiens) (UniProt P78540).
T3 sequence (whole entry): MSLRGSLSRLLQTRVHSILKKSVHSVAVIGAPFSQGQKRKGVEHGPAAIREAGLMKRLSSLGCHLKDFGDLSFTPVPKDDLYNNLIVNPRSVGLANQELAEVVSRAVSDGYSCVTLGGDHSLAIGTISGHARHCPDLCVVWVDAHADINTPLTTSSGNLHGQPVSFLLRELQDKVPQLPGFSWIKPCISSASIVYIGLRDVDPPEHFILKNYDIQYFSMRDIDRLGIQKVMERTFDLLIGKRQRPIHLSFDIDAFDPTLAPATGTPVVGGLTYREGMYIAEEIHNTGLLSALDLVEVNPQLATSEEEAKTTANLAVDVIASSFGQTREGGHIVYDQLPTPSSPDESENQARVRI
Briefly: in vitro enzyme assay to detect the production of urea directly proportional to the activity of Arginase II. Note: in the data most compounds retested in dose-response had high values. The class given is functional. To be noted: 33.3 µM.

In test [7] the target is T4, Proteasome subunit beta (Trypanosoma cruzi) (UniProt O96673).
T4 sequence (whole entry): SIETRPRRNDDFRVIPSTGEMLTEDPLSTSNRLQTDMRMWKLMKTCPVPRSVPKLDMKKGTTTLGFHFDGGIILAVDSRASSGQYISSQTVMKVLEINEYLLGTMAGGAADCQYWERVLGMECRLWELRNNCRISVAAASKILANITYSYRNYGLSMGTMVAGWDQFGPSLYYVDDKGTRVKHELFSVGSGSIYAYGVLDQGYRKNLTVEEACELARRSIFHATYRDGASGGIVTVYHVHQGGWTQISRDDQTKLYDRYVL
In words: Trypanosoma cruzi proteasome chymotrypsin-like activity (TcProtChymo) assay. Note: in the data most compounds retested in dose-response had high values. The class given is functional. To be noted: 9.37 µM.

The next test is filed under the species Homo sapiens. In words: To identify inhibition of the IFN signalling (Jak-Stat) pathway via expression of an eGFP reporter gene under the control of an IFN-stimulated response element (ISRE) containing MxA promoter. The class given is functional. To be noted: 30 µM.
In test [8] the target is Shiga toxin 2 (Escherichia coli O157:H7) (UniProt P09385+P09386). In words: E. coli 0.157:H7 Shiga Toxin SOP - stx2 screening assay. Type of test: functional. To be noted: 30 µM.
For test [9], the target named is T5, Tyrosyl-tRNA synthetase, putative (Trypanosoma cruzi (strain CL Brener)) (UniProt Q4DSP6).
T5 sequence (whole entry): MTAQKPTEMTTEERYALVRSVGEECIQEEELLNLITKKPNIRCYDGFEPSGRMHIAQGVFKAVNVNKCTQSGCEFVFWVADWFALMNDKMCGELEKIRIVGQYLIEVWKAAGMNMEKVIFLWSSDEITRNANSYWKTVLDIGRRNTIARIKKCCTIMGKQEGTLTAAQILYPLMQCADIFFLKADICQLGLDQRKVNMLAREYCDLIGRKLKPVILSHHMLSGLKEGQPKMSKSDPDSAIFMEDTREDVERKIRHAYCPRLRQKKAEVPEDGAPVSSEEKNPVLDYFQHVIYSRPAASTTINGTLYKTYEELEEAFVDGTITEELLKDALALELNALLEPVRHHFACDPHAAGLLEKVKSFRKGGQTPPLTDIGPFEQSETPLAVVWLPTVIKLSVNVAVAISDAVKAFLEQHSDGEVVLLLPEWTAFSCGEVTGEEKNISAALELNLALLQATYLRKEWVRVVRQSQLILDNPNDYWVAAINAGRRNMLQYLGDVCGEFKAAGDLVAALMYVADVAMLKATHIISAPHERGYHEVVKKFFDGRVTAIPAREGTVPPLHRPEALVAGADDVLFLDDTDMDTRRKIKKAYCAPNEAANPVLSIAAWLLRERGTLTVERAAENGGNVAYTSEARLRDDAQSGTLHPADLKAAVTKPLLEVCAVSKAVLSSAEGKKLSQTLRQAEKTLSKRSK
In words: Trypanosoma cruzi tyrosyl tRNA synthetase (TcYRS) _High Tyrosine SOP. Note: in the data most compounds retested in dose-response had high values. Type of test: functional. To be noted: 30 µM.

The target of test [10] is T5, Tyrosyl-tRNA synthetase, putative (Trypanosoma cruzi (strain CL Brener)). In words: Trypanosoma cruzi tyrosyl tRNA synthetase (TcYRS) SOP. The class given is functional. To be noted: 30 µM.
Test [11] addresses Chromo domain-containing protein 1 (Saccharomyces cerevisiae (strain ATCC 204508 / S288c) (Baker's yeast)) (UniProt P32657). Briefly: ScCHD-1 Enzyme Inhibition Assay. Note: in the data most compounds retested in dose-response had high values. Type of test: functional. To be noted: 30 µM.

Protein translocase subunit SecA (Escherichia coli (strain K12)), sequence (P10408 whole entry): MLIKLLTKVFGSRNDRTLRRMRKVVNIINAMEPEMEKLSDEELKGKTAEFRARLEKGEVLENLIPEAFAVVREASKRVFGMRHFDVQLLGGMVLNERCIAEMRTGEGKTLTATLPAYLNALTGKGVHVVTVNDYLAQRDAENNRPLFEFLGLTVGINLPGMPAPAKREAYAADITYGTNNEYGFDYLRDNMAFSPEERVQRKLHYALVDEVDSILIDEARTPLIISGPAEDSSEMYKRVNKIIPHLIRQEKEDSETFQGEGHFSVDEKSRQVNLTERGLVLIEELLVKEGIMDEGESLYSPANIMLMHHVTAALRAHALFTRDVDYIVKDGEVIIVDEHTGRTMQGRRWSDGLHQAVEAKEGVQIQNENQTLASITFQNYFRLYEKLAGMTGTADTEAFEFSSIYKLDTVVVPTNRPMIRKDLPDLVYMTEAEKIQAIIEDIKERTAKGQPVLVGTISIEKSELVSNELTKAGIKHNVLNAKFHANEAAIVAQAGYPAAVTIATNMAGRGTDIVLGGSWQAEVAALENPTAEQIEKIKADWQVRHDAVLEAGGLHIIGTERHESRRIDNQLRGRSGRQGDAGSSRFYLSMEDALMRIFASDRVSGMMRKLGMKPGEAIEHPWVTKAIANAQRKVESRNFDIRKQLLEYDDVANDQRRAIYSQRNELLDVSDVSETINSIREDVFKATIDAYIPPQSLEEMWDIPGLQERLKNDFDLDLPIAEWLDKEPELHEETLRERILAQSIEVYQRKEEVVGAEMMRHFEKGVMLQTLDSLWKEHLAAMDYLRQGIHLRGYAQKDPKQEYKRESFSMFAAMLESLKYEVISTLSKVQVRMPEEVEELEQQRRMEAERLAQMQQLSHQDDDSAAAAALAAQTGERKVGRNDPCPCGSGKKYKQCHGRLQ
Chromo domain-containing protein 1 (Saccharomyces cerevisiae (strain ATCC 204508 / S288c) (Baker's yeast)), sequence (P32657 whole entry, the tested form may be a part): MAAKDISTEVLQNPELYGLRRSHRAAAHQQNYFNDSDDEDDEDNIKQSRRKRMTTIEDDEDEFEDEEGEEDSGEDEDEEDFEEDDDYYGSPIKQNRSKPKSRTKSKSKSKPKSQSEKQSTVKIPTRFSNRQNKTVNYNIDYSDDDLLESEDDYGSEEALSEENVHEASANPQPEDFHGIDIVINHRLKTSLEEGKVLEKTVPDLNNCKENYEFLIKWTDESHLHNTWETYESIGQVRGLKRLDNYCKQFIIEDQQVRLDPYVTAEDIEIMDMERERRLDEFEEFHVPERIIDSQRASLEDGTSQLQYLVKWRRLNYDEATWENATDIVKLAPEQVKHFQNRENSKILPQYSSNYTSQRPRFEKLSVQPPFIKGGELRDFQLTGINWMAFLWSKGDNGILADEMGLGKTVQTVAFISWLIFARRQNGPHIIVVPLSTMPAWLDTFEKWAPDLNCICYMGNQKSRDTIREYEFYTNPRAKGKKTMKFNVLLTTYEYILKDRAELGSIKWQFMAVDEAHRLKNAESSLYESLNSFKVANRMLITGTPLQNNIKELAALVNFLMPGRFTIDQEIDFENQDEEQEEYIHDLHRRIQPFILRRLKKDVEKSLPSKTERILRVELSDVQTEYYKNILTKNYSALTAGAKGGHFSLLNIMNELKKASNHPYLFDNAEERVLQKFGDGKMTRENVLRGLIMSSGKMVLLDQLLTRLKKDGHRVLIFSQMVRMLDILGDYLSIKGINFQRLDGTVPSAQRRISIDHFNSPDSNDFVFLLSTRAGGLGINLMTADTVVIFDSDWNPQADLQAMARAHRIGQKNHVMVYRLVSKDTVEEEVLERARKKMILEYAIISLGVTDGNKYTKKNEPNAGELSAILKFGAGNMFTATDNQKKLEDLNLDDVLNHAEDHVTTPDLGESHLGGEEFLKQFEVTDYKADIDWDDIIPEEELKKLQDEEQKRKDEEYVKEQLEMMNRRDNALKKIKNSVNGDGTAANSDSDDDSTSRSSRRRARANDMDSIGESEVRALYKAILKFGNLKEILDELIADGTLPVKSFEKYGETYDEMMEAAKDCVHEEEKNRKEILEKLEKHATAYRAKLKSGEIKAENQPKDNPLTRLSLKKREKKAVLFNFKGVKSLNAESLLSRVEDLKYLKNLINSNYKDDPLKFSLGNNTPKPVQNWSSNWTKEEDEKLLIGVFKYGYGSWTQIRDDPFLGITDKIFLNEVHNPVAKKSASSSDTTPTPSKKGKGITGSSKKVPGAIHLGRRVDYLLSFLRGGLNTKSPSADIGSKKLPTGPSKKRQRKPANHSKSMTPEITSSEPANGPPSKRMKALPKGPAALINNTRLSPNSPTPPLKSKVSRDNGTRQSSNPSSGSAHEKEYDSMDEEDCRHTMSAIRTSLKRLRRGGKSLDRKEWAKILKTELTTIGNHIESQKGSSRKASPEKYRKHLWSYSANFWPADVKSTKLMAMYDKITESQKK

With `CN(C)C(=O)COC[C@H]1CC[C@@H]2[C@@H](CCN2Cc2ccccn2)O1`, the Percent Effect in test [1] was 1.44%; in [2], 2.7%; in test [3], -8.07%; in test [4], -3.81%; in test [5] it was 1.03%; with Trypanosoma cruzi, 4.1%. The Percent Effect in test [6] was 2.5%; in test [7], 8.88%; in the test filed under Homo sapiens it was -3.32%; in test [8], -6.42%; in test [9], -14.8%; in [10] it was 3.66%. Moreover, the Percent Effect in [11] is -2.81%.

For the compound `Cc1noc(C)c1CN1CC[C@H]2C[C@@H](c3nccs3)O[C@@H]2C1`, the Percent Effect was -4.73% in test [1]; 5.41% in test [2]; 3.41% in test [3]; 3.53% in test [4]; 1.06% in test [5]; 0.88% with Trypanosoma cruzi. Also, the Percent Effect in [6] is 0.319%; in [7], 18.1%; in the test filed under Homo sapiens, 4.79%; in test [8], 11.3%; in [9], 1.08%; in test [10], 7.69%. Besides, the Percent Effect in test [11] is -0.345%.

For the compound `Cc1nc(N(C)C)nc2c1COCC21CCN(CC2CC2)C1` (configuration not stated), the Percent Effect in test [1] is -3.83%; in test [2] it was -8.11%; in [3], 3.96%; in test [4], -0.232%; in [5], 1.53%; in the test with Trypanosoma cruzi, -5.86%. Further, the Percent Effect in test [6] is 1.25%; in test [7], 7.18%; in the test listed under Homo sapiens, 4.17%; in test [8], -14.2%; in test [9], 6.93%; in test [10], 6.1%. Also, the Percent Effect in [11] is -5.03%.

Consider `Cc1ccc(CC(=O)N2CCN(CC(O)c3ccccc3)CC2)cn1` (configuration not stated), for which the Percent Effect in test [1] was 1.4%; in test [2] it was 5.26%; in test [3] it was 1.83%; in test [4] it was -2.25%; in test [5] it was 3.56%; in the test on Trypanosoma cruzi it was 5.83%. Moreover, the Percent Effect in test [6] was 5.75%; in test [7], 1.5%; in the test listed under Homo sapiens it was -4.04%; in test [8] it was 2.79%; in test [9], 5.39%; in test [10] it was 17.1%. The Percent Effect in [11] was -5.71%.
